The record followed here is PubChem BioAssay (Tox21).

Unmarked numbers belong to inactive results. Records with an inconclusive call do not appear. Calls of active or inactive are those of the source. Unless noted, the call rests on the fitted dose curve; in most records, active means well fitted curve in the direction sought with a large enough effect in the repeat runs; inconclusive means weak or mixed curves; inactive means no such curve, though single readings can be large; an effect the other way counts as inactive or inconclusive.

Assay [1] is described as follows: qHTS assay to identify small molecule agonists of the estrogen receptor alpha (ER-alpha) signaling pathway in the presence of an antagonist - cell viability counter screen (AID 1259386).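 Further: series mostly up to about 92 µM; cells exposed to compounds for 22 h at 37 °C before the viability read; nearly all actives have a fitted effect of over 30% in size.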 In outline: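 Cells are starved of estrogens for 5 days in charcoal-stripped serum, seeded for 24hr and co-treated with ICI-182,780 (10.0nM final) and test compounds. After 22hr at 37C, viability is read as CellTiter-Fluor fluorescence.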
(Quantitative high-throughput screening tests each substance at several concentrations.)

Assay [2] has as its target Progesterone receptor (Homo sapiens) (UniProt P06401). Description: qHTS assay to identify small molecule agonists of the progesterone receptor (PR) signaling pathway (AID 1346784; calls by dose curve; further: nearly all actives have a fitted effect of over 30% in size). In outline: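 Fluorescence from LiveBLAzer B/G FRET substrate cleavage (2 hr, RT) reported PR activation in PR-UAS-bla HEK 293T cells treated 16 hr at 37C/5% CO2 with compounds; medium contained 2% charcoal-stripped FBS.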

Assay [3] in a line: qHTS assay to identify small molecule agonists of the progesterone receptor (PR) signaling pathway - cell viability counter screen (AID 1346799; calls by dose curve; further: nearly all actives have a fitted effect of over 45% in size). In outline:
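In parallel with the beta-lactamase readout, cytotoxicity toward PR-UAS-bla HEK293T cells was measured by CellTiter-Glo luminescence following 16 hr compound incubation in 2% charcoal-stripped FBS medium.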

Assay [4] can be described thus: qHTS assay to identify small molecule antagonists of the TGF-beta/Smad signaling pathway - cell viability counter screen (AID 1346824). Further: nearly all actives have a fitted effect of over 50% in size. In outline: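 Cytotoxicity counter-screen run in the same wells as the beta-lactamase Smad reporter read: CellTiter-Glo luminescence after 30 min at room temperature. HEK 293T SBE-bla cells had 5 hr compound exposure at 37 C with TGF-beta1 (0.25 ng/mL stock).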

A short description of assay [5]: qHTS assay to identify small molecule agonists of the TGF-beta/Smad signaling pathway (AID 1346859; active means well fitted activation curve with a large enough effect in the signal ratio in the repeat runs, not every such curve was filed as active; the % refers to the signal ratio; further: series mostly up to about 77 µM). In outline:
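After overnight seeding, SBE-bla HEK 293T cells are dosed with compounds in DMSO and kept 5 hr at 37 C, 5% CO2. LiveBLAzer-type FRET substrate is then applied for 2 hr at room temperature.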

The target in assay [6] is Thyrotropin-releasing hormone receptor (Homo sapiens) (UniProt P34981). The assay is described as follows: qHTS assay to identify small molecule antagonists of the thyrotropin-releasing hormone receptor (TRHR) signaling pathway (AID 1346877; active means well fitted inhibition curve with a large enough effect in the repeat runs, not every such curve was filed as active; further: series mostly up to about 51 µM). In outline:
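Cells (TRHR-HEK293) are plated and kept 18 h at 37 °C/5% CO2. A calcium-sensitive dye is added for 2 h, compound follows for 5 min at room temperature, and TRH is then given at 1 nM final.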

Assay [7] can be described thus: Caspase-3/7 induction in HepG2 cells by small molecules, qHTS assay (AID 1346978). Further: nearly all actives have a fitted effect of over 15% in size. The gist of the method:
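Caspase-3/7 induction was measured by Caspase-Glo 3/7 luminescence (30 min, room temperature) after a 17 hr compound exposure of wild-type HepG2 cells seeded at 2,000 per well and pre-incubated 5 hr.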

The nature of assay [8]: Caspase-3/7 induction in CHO-K1 cells by small molecules, qHTS cell viability counter screen (AID 1346979). Further: nearly all actives have a fitted effect of over 35% in size. In outline:
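Viability readout by fluorescence (CellTiter-Fluor) on wild-type CHO-K1 cells exposed for 16hr at 37C and 5% CO2 to compounds delivered in DMSO; reagent incubated 1hr before reading.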

Assay [9] concerns the target Acetylcholinesterase (Homo sapiens) (UniProt P22303). Description: Acetylcholinesterase (AChE) small molecule antagonists: colormetric cell-based qHTS assay (AID 1347395; calls by dose curve; further: nearly all actives have a fitted effect of over 30% in size). The gist of the method:
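Homogeneous whole-cell format. SH-SY5Y cells seeded overnight, dosed with compound (30 min, 37 C, 5% CO2), then given DTNB/acetylthiocholine cocktail for 90 min at 37 C; colorimetric signal.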

Assay [10] has as its target Thyrotropin-releasing hormone receptor (Homo sapiens) (UniProt P34981). The assay is described as follows: qHTS assay to identify small molecule agonists of the thyrotropin-releasing hormone receptor (TRHR) signaling pathway (AID 1346891; calls by dose curve;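 further: HEK293 cells expressing TRHR with calcium dye readout; series mostly up to about 58 µM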). The gist of the method:
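Compounds were tested as agonists at 15 concentrations, in triplicate, on TRHR-Hek293 cells; calcium-sensitive dye fluorescence was recorded for 3 min following addition.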

Assay [11] in a line: Human pregnane X receptor (PXR) small molecule agonists, qHTS cell viability counter screen (AID 1346977). Further: nearly all actives have a fitted effect of over 50% in size. In outline:
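Viability counter screen: CellTiter-Fluor signal in PXR-Luc HepG2 cells, 24hr compound exposure, 37C, 5% CO2.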

Assay [12] can be described thus: Caspase-3/7 induction in CHO-K1 cells by small molecules, qHTS assay (AID 1346980). Further: nearly all actives have a fitted effect of over 15% in size. The gist of the method: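 Luminescent Caspase-Glo 3/7 read (30min, room temperature) quantified apoptosis induction. Cells were wild-type CHO-K1, treated with compound for 17hr at 37 C and 5% CO2.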
The nature of assay [13]: Caspase-3/7 induction in HepG2 cells by small molecules, qHTS cell viability counter screen (AID 1346981). Further: series mostly up to about 92 µM; nearly all actives have a fitted effect of over 30% in size. In outline:
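Steps: seed 2,000 HepG2 cells per well; incubate 5 hr at 37 C; pin-add compounds in DMSO; incubate 16 hr; add CellTiter-Fluor; after 1 hr at 37 C and 5% CO2, read fluorescence.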

Assay [14] addresses Nuclear receptor subfamily 1 group I member 2 (Homo sapiens) (UniProt O75469). Description: Human pregnane X receptor (PXR) small molecule agonists, qHTS assay (AID 1346982). Further: nearly all actives have a fitted effect of over 35% in size. Further: potency means the concentration at half of the fitted maximal effect. In outline:
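Agonist mode qHTS: PXR-Luc HepG2 cells plated 5 hr before DMSO-dissolved compounds were pinned in, cultured 24 hr at 37 C, 5% CO2; ONE-Glo luminescence readout.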

Assay [15] in a line: qHTS assay to identify small molecule antagonists of the progesterone receptor (PR) signaling pathway - cell viability counter screen (AID 1346798). Further: series mostly up to about 92 µM; nearly all actives have a fitted effect of over 50% in size. The gist of the method: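 CellTiter-Glo luminescence; PR-UAS-bla HEK293T, 3,000 cells/well; compound + R5020, 16 hr, 37C/5% CO2; 30 min RT before read.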
The nature of assay [16]: qHTS assay to identify small molecule agonists of the TGF-beta/Smad signaling pathway - cell viability counter screen (AID 1346829). Further: top concentration of the series differs between compounds; nearly all actives have a fitted effect of over 45% in size. The gist of the method: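 Compound-treated SBE-bla HEK 293T cells (5 hr, 37 C) were assessed for viability with CellTiter-Glo in parallel with the reporter read.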
Assay [17] has as its target Nuclear receptor subfamily 1 group I member 2 (Rattus norvegicus) (UniProt Q9R1A7). The assay is described as follows: Rat pregnane X receptor (rPXR) activation by small molecules, qHTS assay (AID 1346983). Further: nearly all actives have a fitted effect of over 20% in size. The following applies: rPXR luciferase reporter cells, One-Glo luminescence, 24 h; stronger effect = higher value. In outline:
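Luminescent readout (One-Glo luciferase, 30 min room temperature) followed 24 hr compound treatment at 37 C of rPXR cells plated 2,000 per well and preincubated 5hr; qHTS format with compounds delivered in DMSO.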

Assay [18] addresses Nuclear receptor subfamily 1 group I member 2 (Homo sapiens) (UniProt O75469). The assay is described as follows: CYP3A4 induction through human pregnane X receptor (PXR) by small molecules, qHTS assay (AID 1346984). Further: nearly all actives have a fitted effect of over 40% in size. The gist of the method: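 Steps: seed DPX-2 cells, 5 hr at 37C; pin-transfer compounds; 24 hr at 37C; add Luciferin-IPA (3uM final), 3 hr at 37C; add One-Glo, 30 min RT; read luminescence.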

Assay [19] shares this target. Description: Human pregnane X receptor (PXR) activation by small molecules, qHTS assay (AID 1346985). Further: nearly all actives have a fitted effect of over 40% in size. Further: potency means the concentration at half of the fitted maximal effect. The gist of the method:
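DPX-2 cells (HepG2 co-transfected with a PXR response element and a CYP3A4-promoter luciferase construct) were seeded at 2,000 per well, rested 5 hr at 37C, then exposed to DMSO-dissolved compounds for 24 hr. Activation was read as luciferase luminescence.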
On the % scale 0 is the no-effect control and ±100 the full control effect.

Chain of Nuclear receptor subfamily 1 group I member 2 (Homo sapiens) (O75469 whole entry, looked up): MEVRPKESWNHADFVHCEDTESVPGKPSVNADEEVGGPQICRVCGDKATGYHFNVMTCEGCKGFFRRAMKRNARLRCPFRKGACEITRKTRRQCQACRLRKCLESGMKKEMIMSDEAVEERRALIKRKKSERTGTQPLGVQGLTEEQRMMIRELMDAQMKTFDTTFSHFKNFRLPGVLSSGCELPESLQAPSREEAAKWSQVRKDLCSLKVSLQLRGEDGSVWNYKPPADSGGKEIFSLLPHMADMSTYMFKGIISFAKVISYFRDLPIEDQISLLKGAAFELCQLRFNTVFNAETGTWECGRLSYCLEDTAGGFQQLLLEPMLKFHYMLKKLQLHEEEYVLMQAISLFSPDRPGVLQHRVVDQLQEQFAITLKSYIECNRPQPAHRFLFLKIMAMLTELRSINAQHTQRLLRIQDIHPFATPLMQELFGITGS
Chain of Thyrotropin-releasing hormone receptor (Homo sapiens) (P34981 whole entry, looked up): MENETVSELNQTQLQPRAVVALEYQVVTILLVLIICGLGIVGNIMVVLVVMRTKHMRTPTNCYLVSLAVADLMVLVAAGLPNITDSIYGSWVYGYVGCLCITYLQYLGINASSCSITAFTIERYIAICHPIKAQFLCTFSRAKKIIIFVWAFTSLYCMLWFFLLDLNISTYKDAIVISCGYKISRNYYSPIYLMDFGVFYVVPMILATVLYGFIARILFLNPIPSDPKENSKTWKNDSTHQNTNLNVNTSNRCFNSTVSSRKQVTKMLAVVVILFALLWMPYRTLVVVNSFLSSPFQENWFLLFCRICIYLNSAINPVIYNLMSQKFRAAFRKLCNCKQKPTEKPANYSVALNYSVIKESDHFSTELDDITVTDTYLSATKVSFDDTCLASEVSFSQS
Chain of Acetylcholinesterase (Homo sapiens) (P22303 whole entry, looked up): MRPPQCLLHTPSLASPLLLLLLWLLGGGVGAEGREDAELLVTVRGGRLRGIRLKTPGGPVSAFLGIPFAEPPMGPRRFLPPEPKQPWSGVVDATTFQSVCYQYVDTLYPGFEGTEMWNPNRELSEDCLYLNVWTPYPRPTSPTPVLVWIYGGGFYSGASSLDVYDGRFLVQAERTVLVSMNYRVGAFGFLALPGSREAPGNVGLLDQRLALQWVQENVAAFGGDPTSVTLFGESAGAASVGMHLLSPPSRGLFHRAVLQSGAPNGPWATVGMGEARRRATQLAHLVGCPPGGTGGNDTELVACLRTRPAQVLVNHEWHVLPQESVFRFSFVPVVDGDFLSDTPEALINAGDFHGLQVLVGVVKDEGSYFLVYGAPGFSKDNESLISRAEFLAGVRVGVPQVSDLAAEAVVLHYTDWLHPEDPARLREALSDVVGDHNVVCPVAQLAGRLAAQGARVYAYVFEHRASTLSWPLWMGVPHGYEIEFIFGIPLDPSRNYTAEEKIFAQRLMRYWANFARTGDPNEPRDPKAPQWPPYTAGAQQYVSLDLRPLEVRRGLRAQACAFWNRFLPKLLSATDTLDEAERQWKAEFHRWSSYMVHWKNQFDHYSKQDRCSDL
Chain of Progesterone receptor (Homo sapiens) (P06401 whole entry, looked up): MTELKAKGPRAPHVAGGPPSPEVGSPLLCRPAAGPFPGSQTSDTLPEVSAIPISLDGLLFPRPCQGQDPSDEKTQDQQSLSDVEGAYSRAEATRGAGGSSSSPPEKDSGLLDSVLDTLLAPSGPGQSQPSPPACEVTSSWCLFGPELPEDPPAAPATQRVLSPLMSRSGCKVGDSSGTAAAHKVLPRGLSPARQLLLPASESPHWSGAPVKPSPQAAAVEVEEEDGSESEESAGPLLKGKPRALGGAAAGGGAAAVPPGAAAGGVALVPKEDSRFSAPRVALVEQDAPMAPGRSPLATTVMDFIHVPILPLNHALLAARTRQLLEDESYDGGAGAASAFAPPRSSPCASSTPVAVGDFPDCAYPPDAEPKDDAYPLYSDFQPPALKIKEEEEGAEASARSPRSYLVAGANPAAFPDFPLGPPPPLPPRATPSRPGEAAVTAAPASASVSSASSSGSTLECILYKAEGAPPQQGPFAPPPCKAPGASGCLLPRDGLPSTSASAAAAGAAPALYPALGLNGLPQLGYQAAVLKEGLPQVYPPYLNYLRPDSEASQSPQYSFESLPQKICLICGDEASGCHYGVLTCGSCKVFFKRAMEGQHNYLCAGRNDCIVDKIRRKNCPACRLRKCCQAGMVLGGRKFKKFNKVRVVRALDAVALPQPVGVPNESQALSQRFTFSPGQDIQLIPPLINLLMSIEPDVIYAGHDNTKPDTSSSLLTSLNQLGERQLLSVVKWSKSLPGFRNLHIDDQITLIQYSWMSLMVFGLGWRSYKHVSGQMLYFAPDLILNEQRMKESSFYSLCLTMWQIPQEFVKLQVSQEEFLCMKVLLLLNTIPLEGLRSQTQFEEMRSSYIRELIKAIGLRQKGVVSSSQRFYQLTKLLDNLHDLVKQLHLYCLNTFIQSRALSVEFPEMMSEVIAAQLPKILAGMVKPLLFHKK
Chain of Nuclear receptor subfamily 1 group I member 2 (Rattus norvegicus) (Q9R1A7 whole entry, looked up): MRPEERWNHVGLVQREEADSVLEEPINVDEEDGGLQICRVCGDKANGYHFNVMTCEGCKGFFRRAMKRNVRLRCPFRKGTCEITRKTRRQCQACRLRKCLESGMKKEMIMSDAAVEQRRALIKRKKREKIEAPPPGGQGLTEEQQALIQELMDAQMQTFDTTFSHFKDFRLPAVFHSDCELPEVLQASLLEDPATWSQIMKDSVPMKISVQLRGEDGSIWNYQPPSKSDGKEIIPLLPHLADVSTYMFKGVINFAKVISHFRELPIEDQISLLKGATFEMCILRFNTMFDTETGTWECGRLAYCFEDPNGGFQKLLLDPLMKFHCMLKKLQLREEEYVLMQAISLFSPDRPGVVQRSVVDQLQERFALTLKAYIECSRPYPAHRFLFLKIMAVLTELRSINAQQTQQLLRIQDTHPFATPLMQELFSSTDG

On to `COc1cc(CC(C)N)c(OC)cc1Br` (centres undefined), for which the Potency result in assay [1], in assay [2], in [3], in [4], in [6] and in [7] was “inactive” throughout. For the same molecule, the Potency result in [8] and in assay [9] was “inactive” each time. The outcome in assay [5] was inactive.
As to `CCCCCCCCCCCCN(C)C`, the Potency entry in assay [1], in assay [2], in [3], in [4], in assay [6] and in [11] was “inactive” throughout. The Potency result in [7], in assay [8], in [12], in assay [13], in assay [14] and in assay [9] was “inactive” throughout. The molecule was classed as inactive in assay [5] and in [10].
On to `CCC1(CC)C(=O)NC(=O)NC1=O`, for which the Potency result in assay [1], in assay [2], in [15], in assay [4], in [16] and in assay [6] was “inactive” each time. For the same molecule, the Potency entry in assay [11], in assay [7], in assay [8], in assay [13], in assay [14] and in assay [19] was “inactive” each time. The Potency result in assay [9] was “inactive”. Further, the result in assay [5] and in assay [18] was inactive. Also, the max activation in assay [17] was 0.212%.
As to `O=C=NC1CCCCC1`, the Potency entry in [1], in assay [2], in [3], in assay [4], in assay [16] and in [6] was “inactive” each time. Also, the Potency entry in [11], in assay [7], in assay [12], in assay [13] and in assay [9] was “inactive” in each case. Also, the molecule was called inactive in assay [5]. In addition, in [14], the Potency is 9.71 µM (active).
As to `CCCCC#N`, the Potency entry in assay [1], in assay [2], in assay [15], in [3], in assay [6] and in assay [11] was “inactive” each time. Further, the Potency entry in assay [7], in assay [8], in [12], in assay [13], in [14] and in assay [9] was “inactive” throughout. In addition, the outcome in assay [5] and in assay [10] was inactive.
Turning to `C[C@H]1O[C@H](OC2[C@@H](O)[C@@H](O)C(O)[C@H](O)[C@H]2O)[C@@H](N)C[C@@H]1N=C(N)C(=O)O` (some centres undefined), the Potency result in assay [1], in assay [2], in assay [15], in assay [4], in assay [16] and in assay [6] was “inactive” in each case. The Potency entry in assay [11], in [7], in assay [8], in assay [12], in assay [13] and in assay [14] was “inactive” throughout. The Potency entry in assay [9] is “inactive”. The result in [10] was inactive.
Turning to `COc1ccc(C(=O)c2c(C)n(CCN3CCOCC3)c3ccccc23)cc1`, the Potency entry in assay [1], in assay [2], in assay [4], in assay [16], in assay [6] and in [11] was “inactive” each time. The Potency result in assay [7], in assay [12] and in assay [9] was “inactive” each time. The result in assay [5], in [10] and in [18] was inactive. Further, the Potency in assay [14] is 9.44 µM (active); in assay [19], 14.1 µM (active). The max activation in assay [17] is 9.34%.
Turning to `CN(C)C(=O)Nc1cccc(OC(=O)NC(C)(C)C)c1`, the Potency result in [1], in assay [2], in assay [3], in assay [4], in assay [16] and in assay [6] was “inactive” throughout. In addition, the Potency result in [11], in assay [7], in assay [8], in assay [12], in assay [13] and in [9] was “inactive” each time. For the same molecule, the outcome in assay [5] and in assay [10] was inactive.
